Data taken from PubChem BioAssay (NCI).
Compounds without any hit were thinned out: in the full panel of roughly 83,000, 20% have a hit.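 Assay: single dose, 48 h. Readout: percent growth (0 = no net growth; negative = cell death). Active: <10.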 A number with no mark means an inactive call. Active and inactive are the calls of the source.

These compounds were tested on HL-60(TB) leukemia (assay: NCI-60 one-dose screen, 48 h (100 = growth as untreated, 0 = no growth, -100 = all killed)). Conditions: 10 µM unless noted.

SMILES	growth
COc1ccc(/C=N/OCC(O)CNCc2ccccc2)cc1OC1CCCC1 (stereo not drawn)	105%
COc1ccc(C2=NNC(c3cc(Cc4ccc(O)c(C5CC(c6ccc(OC)cc6)=NN5)c4)ccc3O)C2)cc1 (stereo not drawn)	17.2%
c1ccc(-c2nc([P+](c3ccccc3)(c3ccccc3)c3ccccc3)c(N3CCOCC3)o2)cc1	-12% (active)
